# According to article PMC7862700, “An all-to-all approach to the identification of sequence-specific readers for epigenetic DNA modifications on cytosine”:
# Columns and labels:
# Assay in all cases: DAPPL (digital affinity profiling via proximity ligation, sequencing); 10 mM Tris-HCl pH 7.5, 50 mM NaCl, 1 mM DTT, 4% glycerol, room temperature, 30 min; GST-TFs on glutathione beads, 16-mer random dsDNA library, 0.1% formaldehyde crosslink after washing; high values mean tight binding
# FEV = molecular target: T1, FEV (Homo sapiens, UniProt Q99581 1-238); conditions: protein: recombinant; tags: N-terminal GST; dsDNA, one strand shown
# T1 sequence: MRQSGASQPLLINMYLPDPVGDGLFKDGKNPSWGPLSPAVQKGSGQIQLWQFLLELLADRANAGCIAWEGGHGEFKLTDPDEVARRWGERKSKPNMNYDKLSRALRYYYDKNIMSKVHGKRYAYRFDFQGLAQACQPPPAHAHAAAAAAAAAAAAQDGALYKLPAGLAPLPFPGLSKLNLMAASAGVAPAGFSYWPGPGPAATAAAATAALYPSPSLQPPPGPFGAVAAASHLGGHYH
# Outline: (§1)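 Pools of DNA-barcoded human transcription factors, expressed in yeast as GST fusions on glutathione beads and combined with a tag-only sample, were incubated with 200 nmole of a 16-mer random double-stranded DNA library. Incubation took 30 min at room temperature in Tris/NaCl/DTT/glycerol buffer and was followed by washing, 0.1% formaldehyde crosslinking, proximity ligation (BsaI/T4 ligase, 1 h, 37 °C), PCR amplification and sequencing on an Illumina NextSeq500. Binding signal is the ratio of a hexamer's read frequency for a factor to its frequency for the tag-only sample.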
# ETV5 = ETV5 (Homo sapiens, UniProt P41161 1-510); conditions: protein: recombinant; tags: N-terminal GST; dsDNA, one strand shown
# Outline: as §1
# HSF1 = HSF1 (Homo sapiens, UniProt Q00613 1-529); conditions: protein: recombinant; tags: N-terminal GST; chain copies: 3; dsDNA, one strand shown
# Outline: as §1
# SPIC = molecular target: T2, SPIC (Homo sapiens, UniProt Q8N5J4 1-248); conditions: protein: recombinant; tags: N-terminal GST; dsDNA, one strand shown
# T2 sequence: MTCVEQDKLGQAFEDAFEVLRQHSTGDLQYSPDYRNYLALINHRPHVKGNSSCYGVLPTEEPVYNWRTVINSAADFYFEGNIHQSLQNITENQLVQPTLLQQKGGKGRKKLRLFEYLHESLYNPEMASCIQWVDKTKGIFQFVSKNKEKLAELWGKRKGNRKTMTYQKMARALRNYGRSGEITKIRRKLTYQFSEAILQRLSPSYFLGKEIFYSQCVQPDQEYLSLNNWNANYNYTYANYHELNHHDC
# Outline: as §1
# ELF4 = ELF4 (Homo sapiens, UniProt Q99607 1-663); conditions: protein: recombinant; tags: N-terminal GST; dsDNA, one strand shown
# Outline: as §1
# ELK4 = molecular target: T3, ELK4 (Homo sapiens, UniProt P28324-2 1-405); conditions: protein: recombinant; tags: N-terminal GST; dsDNA, one strand shown
# T3 sequence: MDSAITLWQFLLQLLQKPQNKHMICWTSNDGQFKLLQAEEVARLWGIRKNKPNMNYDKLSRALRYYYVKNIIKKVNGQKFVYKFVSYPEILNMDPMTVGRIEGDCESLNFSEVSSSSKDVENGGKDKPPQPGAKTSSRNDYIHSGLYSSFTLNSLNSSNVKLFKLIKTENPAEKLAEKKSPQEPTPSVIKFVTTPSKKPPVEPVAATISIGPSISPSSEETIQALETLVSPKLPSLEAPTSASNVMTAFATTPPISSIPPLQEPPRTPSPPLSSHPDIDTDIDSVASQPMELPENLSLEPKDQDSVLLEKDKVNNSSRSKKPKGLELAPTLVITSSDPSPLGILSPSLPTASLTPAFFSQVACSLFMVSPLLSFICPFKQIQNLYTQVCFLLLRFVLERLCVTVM
# Outline: as §1
# ETV2 = molecular target: T4, ETV2 (Homo sapiens, UniProt O00321 1-342); conditions: protein: recombinant; tags: N-terminal GST; dsDNA, one strand shown
# T4 sequence: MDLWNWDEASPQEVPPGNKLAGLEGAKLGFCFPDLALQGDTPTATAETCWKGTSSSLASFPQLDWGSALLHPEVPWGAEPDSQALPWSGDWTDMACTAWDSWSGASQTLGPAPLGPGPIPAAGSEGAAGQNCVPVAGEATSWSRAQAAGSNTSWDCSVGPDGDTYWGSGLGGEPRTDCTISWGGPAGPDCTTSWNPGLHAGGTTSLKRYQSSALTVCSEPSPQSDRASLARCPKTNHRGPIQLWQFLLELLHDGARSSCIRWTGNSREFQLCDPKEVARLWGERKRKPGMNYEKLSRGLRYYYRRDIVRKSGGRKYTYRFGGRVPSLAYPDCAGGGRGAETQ
# Outline: as §1
# ELF3 = molecular target: T5, ELF3 (Homo sapiens, UniProt P78545 1-371); conditions: protein: recombinant; tags: N-terminal GST; dsDNA, one strand shown
# T5 sequence: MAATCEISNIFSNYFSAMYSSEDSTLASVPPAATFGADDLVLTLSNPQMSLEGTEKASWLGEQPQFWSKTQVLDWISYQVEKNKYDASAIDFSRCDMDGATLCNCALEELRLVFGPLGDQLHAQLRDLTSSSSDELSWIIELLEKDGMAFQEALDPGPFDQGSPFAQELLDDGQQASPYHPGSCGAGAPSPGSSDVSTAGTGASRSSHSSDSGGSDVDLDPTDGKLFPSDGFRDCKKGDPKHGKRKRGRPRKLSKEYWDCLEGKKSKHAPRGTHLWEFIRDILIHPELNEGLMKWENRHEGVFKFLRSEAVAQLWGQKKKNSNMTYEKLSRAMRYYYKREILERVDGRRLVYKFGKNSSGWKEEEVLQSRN
# Outline: as §1
# CRX = CRX (Homo sapiens, UniProt O43186 1-299); conditions: protein: recombinant; tags: N-terminal GST; dsDNA, one strand shown
# Outline: as §1
# ETV1 = ETV1 (Homo sapiens, UniProt P50549 1-477); conditions: protein: recombinant; tags: N-terminal GST; dsDNA, one strand shown
# Outline: as §1
# Sequence of ETV5 (P41161 whole entry): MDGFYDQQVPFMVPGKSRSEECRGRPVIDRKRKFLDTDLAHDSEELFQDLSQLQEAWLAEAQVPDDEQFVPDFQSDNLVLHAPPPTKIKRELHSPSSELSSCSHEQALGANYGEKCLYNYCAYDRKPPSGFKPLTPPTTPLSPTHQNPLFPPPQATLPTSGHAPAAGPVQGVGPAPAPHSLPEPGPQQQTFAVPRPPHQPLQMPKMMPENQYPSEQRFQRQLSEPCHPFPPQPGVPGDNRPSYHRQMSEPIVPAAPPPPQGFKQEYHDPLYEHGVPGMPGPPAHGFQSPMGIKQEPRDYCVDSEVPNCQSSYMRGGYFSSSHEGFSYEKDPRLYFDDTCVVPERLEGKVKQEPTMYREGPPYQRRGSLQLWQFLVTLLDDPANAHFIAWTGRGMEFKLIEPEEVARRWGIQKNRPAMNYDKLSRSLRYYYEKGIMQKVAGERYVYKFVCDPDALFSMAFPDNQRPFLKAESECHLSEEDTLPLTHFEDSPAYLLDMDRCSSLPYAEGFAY
# Sequence of CRX (O43186 whole entry): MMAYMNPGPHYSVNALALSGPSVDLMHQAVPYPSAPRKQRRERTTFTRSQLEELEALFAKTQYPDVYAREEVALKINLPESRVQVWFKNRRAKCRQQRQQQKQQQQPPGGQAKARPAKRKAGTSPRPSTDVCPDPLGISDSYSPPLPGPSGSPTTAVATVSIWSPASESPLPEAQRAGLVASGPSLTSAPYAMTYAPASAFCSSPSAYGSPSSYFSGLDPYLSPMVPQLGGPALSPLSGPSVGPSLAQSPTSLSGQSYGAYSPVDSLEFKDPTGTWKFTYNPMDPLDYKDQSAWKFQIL
# Sequence of ELF4 (Q99607 whole entry): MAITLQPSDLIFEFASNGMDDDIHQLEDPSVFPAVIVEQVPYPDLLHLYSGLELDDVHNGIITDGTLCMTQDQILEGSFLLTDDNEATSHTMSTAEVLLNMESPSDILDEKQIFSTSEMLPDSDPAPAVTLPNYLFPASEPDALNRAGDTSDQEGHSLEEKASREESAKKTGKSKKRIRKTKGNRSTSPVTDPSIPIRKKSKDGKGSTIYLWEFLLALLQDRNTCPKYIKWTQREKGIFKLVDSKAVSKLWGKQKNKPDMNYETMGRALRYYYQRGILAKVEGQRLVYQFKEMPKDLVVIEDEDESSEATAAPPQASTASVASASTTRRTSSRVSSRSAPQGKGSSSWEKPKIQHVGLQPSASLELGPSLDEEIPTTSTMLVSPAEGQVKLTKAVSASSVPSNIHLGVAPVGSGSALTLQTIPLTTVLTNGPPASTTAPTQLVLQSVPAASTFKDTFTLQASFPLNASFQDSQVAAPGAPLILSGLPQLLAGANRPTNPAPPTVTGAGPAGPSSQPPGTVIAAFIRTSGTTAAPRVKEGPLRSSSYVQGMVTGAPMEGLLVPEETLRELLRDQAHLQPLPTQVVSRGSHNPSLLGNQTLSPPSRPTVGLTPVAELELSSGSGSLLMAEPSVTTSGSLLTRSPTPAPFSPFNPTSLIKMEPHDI
# Sequence of HSF1 (Q00613 whole entry): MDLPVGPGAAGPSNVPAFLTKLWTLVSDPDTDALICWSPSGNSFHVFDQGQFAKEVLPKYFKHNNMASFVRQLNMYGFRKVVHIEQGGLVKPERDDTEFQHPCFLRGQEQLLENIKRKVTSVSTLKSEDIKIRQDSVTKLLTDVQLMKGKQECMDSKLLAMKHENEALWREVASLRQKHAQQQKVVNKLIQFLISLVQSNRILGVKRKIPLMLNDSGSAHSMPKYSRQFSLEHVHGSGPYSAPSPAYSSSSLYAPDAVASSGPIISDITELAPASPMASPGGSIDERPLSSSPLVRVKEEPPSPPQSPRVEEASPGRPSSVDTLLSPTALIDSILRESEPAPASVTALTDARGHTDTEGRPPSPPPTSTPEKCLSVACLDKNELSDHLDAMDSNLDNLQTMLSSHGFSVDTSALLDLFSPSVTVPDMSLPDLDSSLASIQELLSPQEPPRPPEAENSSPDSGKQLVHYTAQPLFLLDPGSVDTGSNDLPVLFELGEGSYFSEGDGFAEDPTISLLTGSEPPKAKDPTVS
# Sequence of ETV1 (P50549 whole entry): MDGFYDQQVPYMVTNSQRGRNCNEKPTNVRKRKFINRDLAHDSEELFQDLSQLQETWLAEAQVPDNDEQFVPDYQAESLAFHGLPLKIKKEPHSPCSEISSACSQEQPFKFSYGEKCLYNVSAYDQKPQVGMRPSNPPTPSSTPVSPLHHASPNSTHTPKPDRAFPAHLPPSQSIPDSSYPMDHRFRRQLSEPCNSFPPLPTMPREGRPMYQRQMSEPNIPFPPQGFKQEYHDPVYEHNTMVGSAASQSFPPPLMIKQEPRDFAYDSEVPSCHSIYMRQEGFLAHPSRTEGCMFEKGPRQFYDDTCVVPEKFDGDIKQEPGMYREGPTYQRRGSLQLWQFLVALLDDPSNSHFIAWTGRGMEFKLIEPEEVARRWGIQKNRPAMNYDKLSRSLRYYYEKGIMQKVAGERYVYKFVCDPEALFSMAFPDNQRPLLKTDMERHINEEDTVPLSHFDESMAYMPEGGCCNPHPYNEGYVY
sequence,measurement,setting,value
TTGTAG,binding signal,FEV,"1.02 fold enrichment (6-mer frequency, TF over GST control)"
same,binding signal,ETV5,"1.1 fold enrichment (6-mer frequency, TF over GST control)"
same,binding signal,HSF1,"1.23 fold enrichment (6-mer frequency, TF over GST control)"
same,binding signal,SPIC,"1.02 fold enrichment (6-mer frequency, TF over GST control)"
same,binding signal,ELF4,"1.2 fold enrichment (6-mer frequency, TF over GST control)"
same,binding signal,ELK4,"1.31 fold enrichment (6-mer frequency, TF over GST control)"
same,binding signal,ETV2,"1.15 fold enrichment (6-mer frequency, TF over GST control)"
same,binding signal,ELF3,"1.03 fold enrichment (6-mer frequency, TF over GST control)"
same,binding signal,CRX,"1.13 fold enrichment (6-mer frequency, TF over GST control)"
same,binding signal,ETV1,"1.25 fold enrichment (6-mer frequency, TF over GST control)"
